The sample as a whole holds a higher share of hits than the screen did.
ST2 IL33 inh – IL1RL1 inhibition; hit rate 2.3% among 78,000; Q01638; AID 1259354; inhibition, % for hits at 17 µM; AlphaLISA ST2-Fc/biotin-IL-33 interaction, 1 h; in the data active means inhibition above about 30%
Target sequence (Q01638 whole entry, looked up): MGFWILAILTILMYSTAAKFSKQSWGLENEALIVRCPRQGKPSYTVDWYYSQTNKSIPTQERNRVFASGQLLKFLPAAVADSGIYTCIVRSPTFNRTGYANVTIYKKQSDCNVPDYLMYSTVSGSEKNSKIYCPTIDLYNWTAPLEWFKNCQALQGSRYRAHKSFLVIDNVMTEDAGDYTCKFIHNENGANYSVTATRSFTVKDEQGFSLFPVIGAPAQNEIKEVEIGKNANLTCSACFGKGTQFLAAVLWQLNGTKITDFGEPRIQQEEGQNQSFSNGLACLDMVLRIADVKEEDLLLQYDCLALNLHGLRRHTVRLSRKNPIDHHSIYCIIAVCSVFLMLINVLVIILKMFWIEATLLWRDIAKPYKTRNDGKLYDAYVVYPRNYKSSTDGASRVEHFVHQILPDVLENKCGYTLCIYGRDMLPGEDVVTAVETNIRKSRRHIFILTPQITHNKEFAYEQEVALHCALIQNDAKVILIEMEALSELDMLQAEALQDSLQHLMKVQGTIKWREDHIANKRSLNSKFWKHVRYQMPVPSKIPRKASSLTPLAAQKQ
Numbers without * were called inactive.

`Cc1cc2nc(Cc3ccc(OC(F)F)cc3)c(=O)n(C)c2cc1C` gave ST2 IL33 inh inactive.
CC1=C[C@@H](CNC(=O)c2ccc(C#N)cc2)[C@H](C(C)C)C[C@H]1CC(=O)NCc1cccnc1 was read as ST2 IL33 inh inactive.
Screening CCCCN(C)c1nc(-c2ccc([N+](=O)[O-])cc2)nc2ccccc12 returned ST2 IL33 inh 39.0%*.
For CC(C)Oc1ccc(C(O)=C2C(=O)C(=O)N(c3ccccn3)C2c2cccs2)cc1 (stereo not drawn) the results were ST2 IL33 inh inactive.
Screening CCc1ccc(NC(=O)c2noc3c2CC(C(C)(C)C)CC3)cc1 (stereo not drawn) returned ST2 IL33 inh 53.0%*.
COc1ccc(/C=C/c2nc3ccccc3c(=O)n2Cc2ccccc2)cc1 was read as ST2 IL33 inh inactive.
Screening Cc1ccc(-n2c(C)nc3c(cnn3-c3ccc(F)cc3)c2=O)cc1 returned ST2 IL33 inh inactive.
For Cc1sc2c(c1C)c(=O)n(-c1ccccc1)c1nnc(SCC(N)=O)n21 the results were ST2 IL33 inh inactive.
Screening CCOC(=O)c1cnc2ccccc2c1Nc1cccc(C)c1 returned ST2 IL33 inh inactive.
Screening N#CSc1ccc(NC2(c3ccccc3)C(=O)c3ccccc3C2=O)cc1 returned ST2 IL33 inh 34.0%*.
For Cc1cccc(-c2ccc(C(=O)O)c(N3Cc4cnc(C(C)(C)C)nc4C3)n2)c1 the results were ST2 IL33 inh inactive.
Fc1ccc(Nc2cccc3nccnc23)cc1 was read as ST2 IL33 inh 49.0%*.
COc1ccc(/C=c2\sc3nc4ccccc4n3c2=O)cc1O was read as ST2 IL33 inh 50.0%*.
For COc1cccc2c(=O)c(CN(CC(C)C)CC(C)C)c(C)[nH]c12 the results were ST2 IL33 inh inactive.
For CN(C)S(=O)(=O)c1ccc(C(=O)N2CCN=C2SCc2ccc(Cl)cc2)cc1 the results were ST2 IL33 inh inactive.
Screening Cc1ccccc1C(=O)Nc1ncc(S(=O)(=O)c2ccc([N+](=O)[O-])cc2)s1 returned ST2 IL33 inh inactive.
For Cc1cc(C)n2c(Br)c(CN3CCC4(CC3)OCCO4)nc2n1 the results were ST2 IL33 inh inactive.
For Cc1ccc(-n2ncc3c(=O)n(-c4ccc(C)c(C)c4)c(C)nc32)cc1 the results were ST2 IL33 inh inactive.
COc1ccc(C2=C/C(=C\c3ccc(C)o3)C(=O)O2)cc1 was read as ST2 IL33 inh inactive.
For CCCCOC(=O)C(C)Oc1ccc2c(=O)c(Oc3cccc(C)c3)coc2c1 (stereo not drawn) the results were ST2 IL33 inh inactive.
O=C1c2ccccc2C(=O)N1c1cccc(-c2csc(=Nc3ccccc3)n2CCO)c1 was read as ST2 IL33 inh 48.0%*.
`Cc1cc(Oc2cc(C#N)c(C#N)cc2[N+](=O)[O-])cc(C)c1Cl` gave ST2 IL33 inh 39.0%*.
CCSC1=N/C(=C2\C=Cc3ccccc3N2CC)C(=O)S1 was read as ST2 IL33 inh 73.0%*.
Cn1c(=O)c2c(ncn2CC(=O)Nc2ccccn2)n(C)c1=O was read as ST2 IL33 inh inactive.
`COC(=O)c1c[nH]n2c(=O)c(Cc3cccc(C)c3)c(C)nc12` gave ST2 IL33 inh inactive.
Screening O=c1oc2ccc3ccccc3c2cc1-c1nc(-c2ccncc2)n[nH]1 returned ST2 IL33 inh inactive.
`COc1ccc2cc3cc(C(=O)NCCCN4CCN(C)CC4)oc3nc2c1` gave ST2 IL33 inh inactive.
`COc1ccc(C2CC(c3ccccc3)=NN2S(=O)(=O)c2ccccc2)cc1` (stereo not drawn) gave ST2 IL33 inh inactive.
`Cc1cccc(N2C(=O)c3ccc(-c4nnc(-c5ccccc5)o4)cc3C2=O)c1` gave ST2 IL33 inh inactive.
Screening Cc1ccc(N2NC(=O)/C(=C/c3ccc(Cl)cc3)C2=O)cc1Cl returned ST2 IL33 inh inactive.
Screening C=CCNC(=O)COc1cc(C)c(Br)c(C)c1 returned ST2 IL33 inh inactive.
For C=CCOc1nc2c(c(=O)n(Cc3ccc(Br)cc3)c(=O)n2C)n1C the results were ST2 IL33 inh 39.0%*.
Screening O=S(=O)(c1ccccc1)N(Cc1ccccc1)Cc1ccccc1 returned ST2 IL33 inh inactive.
For CC(=O)N1c2ccccc2NC2=C(C(=O)CC(C)(C)C2)C1c1ccc(Br)s1 (stereo not drawn) the results were ST2 IL33 inh inactive.
For Cc1cccc2oc(-c3cccc(N=Cc4cc([N+](=O)[O-])ccc4O)c3)nc12 the results were ST2 IL33 inh inactive.
Screening CCOc1ccc2cc(C3CC(c4ccc(Br)cc4)=NN3C(=O)CC)c(=O)[nH]c2c1 (stereo not drawn) returned ST2 IL33 inh inactive.
`C=C1C(=O)OC2/C=C(\COC(C)=O)CC/C=C(/C=O)CC(OC(=O)C(C)CC)C12` (stereo not drawn) gave ST2 IL33 inh inactive.
For CC1(C)CC(NC(=O)CC2CCCCC2)CC(C)(C)N1 the results were ST2 IL33 inh 34.0%*.
For CCCSc1nc2c(c(=O)n1-c1ccccc1OC)SCC2 the results were ST2 IL33 inh inactive.
Screening COC(=O)c1cc2n(n1)CCCN(C(=O)c1cc3nc(C)cc(C)n3n1)C2 returned ST2 IL33 inh inactive.
`CC(C)(C)C1CCc2onc(C(=O)Nc3cccc(Cl)c3)c2C1` (stereo not drawn) gave ST2 IL33 inh inactive.
Screening Cc1cccc2oc(-c3ccc(N=Cc4cccc([N+](=O)[O-])c4O)cc3)nc12 returned ST2 IL33 inh inactive.
Screening CC(C)(C)c1nc(CN2C[C@H]3C[C@H](O)[C@@H](O)C[C@H]3C2)no1 returned ST2 IL33 inh inactive.
Screening CC(=O)c1ccc(NC(=O)c2cc(-c3ccco3)on2)cc1 returned ST2 IL33 inh inactive.
`O=C(Nc1nccs1)c1ccc2nc(-c3ccco3)c(-c3ccco3)nc2c1` gave ST2 IL33 inh 30.0%*.
Screening Cc1nc2c(c(N3CCCC3)n1)CCN(C(=O)CCc1cc(=O)[nH]o1)C2 returned ST2 IL33 inh inactive.
CCC1Oc2ccccc2N(CC(=O)NC2CCCCCCC2)C1=O (stereo not drawn) was read as ST2 IL33 inh inactive.
Screening Cc1ccc2c(N)c(C(=O)c3ccc(Cl)cc3)sc2n1 returned ST2 IL33 inh inactive.
For CN(C)c1ccc(Nc2cccc3nccnc23)cc1 the results were ST2 IL33 inh 84.0%*.
For COc1cccc(C(=O)Nc2ccccc2C(=O)NC2CCCCC2)c1 the results were ST2 IL33 inh inactive.
O=C1S/C(=C\c2ccccc2F)C(=O)N1CNc1cccc(F)c1 was read as ST2 IL33 inh inactive.
O=C1NC(=O)/C(=C/c2ccc([N+](=O)[O-])cc2)S1 was read as ST2 IL33 inh inactive.
`CCc1cc(CN(C)Cc2nc(-c3sccc3C)oc2C)on1` gave ST2 IL33 inh inactive.
`COC(=O)C1C(=O)C2=C(CC1C)NC(C)=C(C(=O)OC1CCCCC1)C2c1ccccc1OC` (stereo not drawn) gave ST2 IL33 inh inactive.
Screening O=C(CSc1c2c(nc3ccc(Cl)cc13)CCCC2)NCC1CCCO1 (stereo not drawn) returned ST2 IL33 inh inactive.
`COc1ccc(S(=O)(=O)NCc2nc3cccnc3n2Cc2ccc(C)cc2)cc1` gave ST2 IL33 inh inactive.
`CC(=O)c1ccc(NC(=O)c2cccc(Cl)c2)cc1` gave ST2 IL33 inh inactive.

Assay outcomes as filed in PubChem BioAssay.
